Experimental data: PubChem BioAssay

Each compound was assayed on Lefty1 (assay: Lefty1 binders on small-molecule microarrays, primary screen, biochemical, small-molecule microarray, 635/667 nm fluorescence (AID 1139)). Details: small-molecule microarray binding, fluorescence 635/667; higher = more signal.
Compound `C=C(COC)/C(=C/C[C@@H](OC(C)=O)c1cccc(OCCO)c1)c1cc(C(=O)OC)ccc1OC` has a composite z-score of 0.499. Compound `CC(C)(C)OC(=O)CC[C@]1(C(=O)NCCN2CCOCC2)N=C(c2ccc(OCCCO)cc2)O[C@H]1c1ccccc1CN=[N+]=[N-]` has a composite z-score of -0.697. `CC(=O)NCCCC[C@@H]1NC(=O)[C@@H]2C[C@H](C(=O)NCCCCCCN(C)C)[C@H](c3ccc(O)cc3)N2C1=O` gave a composite z-score of 1.58. `Cc1ccc(S[C@]2(C(=O)O)CC(=O)N(Cc3ccccc3)[C@@H]2c2ccc(CO)cc2)cc1` showed a composite z-score of -0.532. For `O=C1c2ccccc2[C@](Cc2ccccc2I)(C(=O)NCC(F)(F)F)[C@H](c2ccc(CO)cc2)N1Cc1ccccc1C(F)(F)F`, the composite z-score was 0.108. In the case of `O=C1OCCC=C[C@H]2OC34C=CCN(Cc5ccccc5)C(=O)[C@H]3N(CCO)C(=O)[C@@H]4C12` (stereo partly specified), the composite z-score is reported as -0.705. Work on `C=CCNC(=O)[C@H]1[C@@H]2C(=O)O[C@@H](c3ccccc3)[C@@H](c3ccccc3)N2[C@@H](c2ccccc2OCCO)[C@]12C(=O)N(C(=O)OCCOC)c1ccc(C#CCC(C(=O)OC)C(=O)OC)cc12` yielded a composite z-score of 0.779. `COc1ccc([Si](C)(C)[C@H]2[C@H](CC(=O)N3Cc4ccccc4C[C@H]3CO)O[C@@]3(C(=O)N(Cc4cccc(N5CCOC5=O)c4)c4ccccc43)[C@@H]2C)cc1` showed a composite z-score of 1.24. Compound `CC(C)N1CC=CC23O[C@@H]4/C=C\CCCOC(=O)C4[C@H]2C(=O)N(CCO)[C@@H]3C1=O` (stereo partly specified) has a composite z-score of 0.225. Compound `CC(C)CN1C(=O)[C@@]2(Cc3ccccc31)c1ccccc1C(=O)N(C1CCCCC1)[C@H]2c1ccc(CO)cc1` has a composite z-score of -1.28. In the case of `COc1cccc([C@@H]2[C@@H](C)CC[C@H]3C(=O)N4[C@H](c5cccc(OC)c5)[C@@H](C)CC[C@H]4C(=O)N23)c1`, the composite z-score is reported as 0.418. Compound `CO[C@H]1COC(=O)[C@H](Cc2ccccc2)NC(=O)CC=C[C@@H](C)[C@H](OC)COC(=O)CC=C[C@@H]1C` has a composite z-score of 0.492. For `CO[C@H]1COC(=O)[C@@H](OCc2ccccc2)C=C[C@H](C)[C@@H](OC)COC(=O)[C@H](OCc2ccccc2)C=C[C@@H]1C`, the composite z-score was 0.67. `O=C1O[C@@H](c2ccccc2)[C@@H](c2ccccc2)N2[C@@H](c3ccc(O)cc3)[C@]3(C(=O)Nc4ccccc43)[C@@H](C(=O)N3CCN(c4ncccn4)CC3)[C@H]12` showed a composite z-score of -0.173. `O=C1O[C@@H](c2ccccc2)[C@@H](c2ccccc2)N2[C@@H](c3ccc(O)cc3)[C@]3(C(=O)Nc4ccc(C#CC5(O)CCCCCC5)cc43)[C@@H](C(=O)Nc3nc4ccccc4s3)[C@H]12` was tested, and the composite z-score was 1.53. With `C=CC[C@]1(C(N)=O)N=C(c2ccc(OCCCO)cc2)O[C@H]1c1ccccc1CN=[N+]=[N-]` the composite z-score was -0.484. `COCCOC(=O)N1C(=O)[C@@]2(c3cc(C#CCCO)ccc31)[C@H](C(=O)N1CCCCCCC1)[C@H]1C(=O)O[C@H](c3ccccc3)[C@H](c3ccccc3)N1[C@@H]2c1ccc(O)cc1` was tested, and the composite z-score was 0.957. `C=CCOC(=O)[C@@H]1[C@H]2C(=O)O[C@H](c3ccccc3)[C@H](c3ccccc3)N2[C@H](c2ccc(OCCOC(=O)[C@H]3C[C@H]4C(=O)N5CCC[C@H]5C(=O)N4[C@H]3c3ccc(O)cc3)cc2)[C@@]12C(=O)Nc1ccccc12` gave a composite z-score of 0.872. In the case of `CO[C@H]1COC(=O)CC=C[C@@H](C)COC(=O)[C@@H](C)NC(=O)CC=C[C@@H]1C`, the composite z-score is reported as 1.73. For `C=CCN1C(=O)[C@@]2(O[C@@H](CCn3cc([C@H](O)c4ccccc4)nn3)[C@H]([Si](C)(C)c3ccc(OC)cc3)[C@H]2C)c2cc(N3CCOC3=O)ccc21`, the composite z-score was -0.192. `CCCC/C=C/[C@H]([C@@H](O)Cc1ccccc1)N(CC#Cc1ccccc1)Cc1ccccc1Br` showed a composite z-score of -1.84. For `CCOC(=O)[C@H]1C/C=C/C[C@H](C(=O)OCC)C(=O)O[C@H]2[C@@H](OC)O[C@H](CO)[C@@H](OC(=O)Nc3ccc(Br)cc3)[C@@H]2OC1=O`, the composite z-score was 0.588. With `COC(=O)c1c(CC[C@@H](CO)NC(=O)N[C@H](Cn2cc(-c3cncn3C)nn2)C(C)C)oc(C(C)=O)c1C(=O)OC` the composite z-score was 0.999. `COc1ccc([Si](C)(C)[C@H]2[C@H](CCO)O[C@@]3(C(=O)N(Cc4ccc(N5CCCCC5=O)cc4)c4ccccc43)[C@@H]2C)cc1` gave a composite z-score of 1.36. `O=C1c2ccccc2[C@](Cc2ccccc2I)(C(=O)O)[C@H](c2ccc(CO)cc2)N1C1CCCCC1` showed a composite z-score of 0.4. `CCCNC(=O)[C@@]1(Sc2ccc(C)cc2)CC(=O)N(Cc2ccccc2Cl)[C@@H]1c1ccc(CO)cc1` was tested, and the composite z-score was 1.19. Work on `O=C(NCC(O)CO)[C@]1(Cc2ccccc2)N=C(c2ccc(OCCCO)cc2)O[C@@H]1c1ccccc1` (stereo partly specified) yielded a composite z-score of -1.42. In the case of `O=C(CS)NCCCCCNC(=O)[C@H]1C[C@H]2C(=O)N3CCC[C@H]3C(=O)N2[C@H]1c1ccc(O)cc1`, the composite z-score is reported as -0.0421. `COc1cccc([C@H]2N[C@H](C(=O)O)CC[C@@H]2C)c1` was tested, and the composite z-score was 0.223. Compound `CC(C)[Si]1(C(C)C)O[C@@H](c2ccccc2)c2cc(C3CC3)nc(-c3ccc(Oc4ccccc4)cc3)c21` has a composite z-score of -0.315. In the case of `CC(=O)Nc1ccc([C@H]2[C@H](C)CC[C@H]3C(=O)N4[C@@H](CC[C@@H](C)[C@@H]4c4ccc(NC(C)=O)cc4)C(=O)N32)cc1`, the composite z-score is reported as 1.54. For `COc1cc2c(cc1OC)CN(C(=O)[C@@H]1[C@H]3C(=O)O[C@H](c4ccccc4)[C@H](c4ccccc4)N3[C@H](c3ccccc3OCCO)[C@@]13C(=O)Nc1ccccc13)CC2`, the composite z-score was 0.0595. `[N-]=[N+]=NCc1ccccc1C[C@@]1(C(=O)N2CCOCC2)N=C(c2ccc(OCCCO)cc2)O[C@@H]1c1ccccc1N=[N+]=[N-]` showed a composite z-score of -0.123. `C=CC[C@]1(C(=O)OC)N=C(c2ccc(OCCCO)cc2)O[C@H]1c1ccccc1CN=[N+]=[N-]` showed a composite z-score of -0.525. With `CO[C@]12C=C(Br)[C@@H](C[C@@H]1c1ccccc1)[C@@]1(CO1)C2=O` the composite z-score was 0.41. In the case of `C[C@]1(C(=O)NCc2ccccc2)c2ccccc2C(=O)N(Cc2cc(C(F)(F)F)cc(C(F)(F)F)c2)[C@H]1c1ccc(CO)cc1`, the composite z-score is reported as 0.221.
